# Laboratory results published in PubChem BioAssay (EPA / NIEHS).
# Inconclusive results are not listed. Activity calls are given as the source filed them. How the source made its calls: active means hit-call score of the fitted dose curve at least 0.9, where 1 is the maximum; inconclusive means response in the unintended direction; inactive means score below 0.9.
# Read-out: Cytochrome P450 3A4 (Homo sapiens) (UniProt P08684)
# Assay: CLD_CYP3A4_24hr: CellzDirect (CLD) Gene Expression Assay for xenobiotic metabolism (CYP3A4) at 24 hours (AID 2283689)
# Protocol: CLD_24hr is a cell-based, multiplexed-readout assay that uses hepatocyte, a human liver primary cell, with measurements taken at 24 hours after chemical dosing in a 96-well plate.CLD_CYP3A4_24hr is one of 16 assay component(s) measured or calculated from the CLD_24hr assay. It is designed to make measurements of mRNA induction, a form of inducible reporter, as detected with chemiluminescence signals by Quantitative Nuclease Protection Assay (qNPA) technology.Data from the assay component CLD_CYP3A4_24hr was analyzed at the endpoint, CLD_CYP3A4_24hr, in the positive analysis fitting direction relative to DMSO as the negative control and baseline of activity. Using a type of inducible reporter, gain-of-signal activity can be used to understand changes in the reporter gene as they relate to the gene CYP3A4. Furthermore, this assay endpoint can be referred to as a primary readout. To generalize the intended target to other relatable targets, this assay endpoint is annotated to the cyp intended target family, where subfamily is xenobiotic metabolism.
# Human hepatocyte cultures were treated daily for two consecutive days with fresh dosing solutions containing appropriate concentrations of the 320 ToxCast chemicals (chemical identities were blinded to CellzDirect and other ToxCast collaborators), vehicle control (0.2% DMSO), and positive control inducers as summarized in Table 1. Due to the large number of treatment groups and chemicals examined, the ToxCast chemicals were divided into two groups (spanning two independent cultures of hepatocytes from separate donor preparations (Hu778: ToxCast plates 1 and 2; Hu776: ToxCast plates 3 and 4). Each preparation of human hepatocyte cultures was treated with respective vehicle control, medium only control, set of six positive controls/reference chemicals for the five hepatic receptor pathways, and a subset of eight of the ToxCast chemicals (indoxacarb, pyrithiobac-sodium, norflurazon, cyhalofop-butyl, methomyl, thiram, acetochlor, and propiconazole). These replicate data, coupled with internal replicates designed within the blinded ToxCast chemical library, provided additional data to evaluate interindividual differences between hepatocyte preparations and their potential impact on chemical profiles.Cell morphology and integrity were evaluated using phase-contrast microscopy as an indicator of hepatocyte cell health (Tyson & Green, 1987). Cultures for each treatment group (i.e., media, vehicle [0.2% DMSO], positive control inducers [multiple concentrations], and the ToxCast chemicals [multiple concentrations]) were observed and cell morphology was assessed relative to vehicle control cultures at each harvest time point (0, 6, 24, or 48 h). […] Images were evaluated at the conclusion of the study to assess changes in cell integrity and account for the effects of chemical exposure on uncharacteristic changes in concentration-dependent gene expression profiles. The results from these determinations of apparent cytotoxicity were annotated (yes/no) alongside the corresponding qNPA data for reference.At the conclusion of each treatment period, hepatocyte cultures (96-well) were washed with 1 volume of HBSS, lysed by addition of 25 ul ArrayPlate lysis buffer (HTG, Tucson, AZ), and 70 ul/well of Denaturation Oil, denatured by incubation at 95C for 10 min, and frozen at approximately -70C until analysis by nuclease protection assay (qNPA) (Roberts et al., 2007). For qNPA analysis, cell lysates were thawed at 50C for approximately 30 min, qNPA probes were added, and samples were incubated at 95C for 10 min to begin the detection process by denaturing the target RNA, dissociating the duplexes and secondary structure hybridization. At the conclusion of the hybridization period, S1 nuclease reagent was added to each sample to digest all nonprotected nucleotides at 50C for 60-90 min. […]
# Chain of Cytochrome P450 3A4 (Homo sapiens) (P08684 whole entry, looked up): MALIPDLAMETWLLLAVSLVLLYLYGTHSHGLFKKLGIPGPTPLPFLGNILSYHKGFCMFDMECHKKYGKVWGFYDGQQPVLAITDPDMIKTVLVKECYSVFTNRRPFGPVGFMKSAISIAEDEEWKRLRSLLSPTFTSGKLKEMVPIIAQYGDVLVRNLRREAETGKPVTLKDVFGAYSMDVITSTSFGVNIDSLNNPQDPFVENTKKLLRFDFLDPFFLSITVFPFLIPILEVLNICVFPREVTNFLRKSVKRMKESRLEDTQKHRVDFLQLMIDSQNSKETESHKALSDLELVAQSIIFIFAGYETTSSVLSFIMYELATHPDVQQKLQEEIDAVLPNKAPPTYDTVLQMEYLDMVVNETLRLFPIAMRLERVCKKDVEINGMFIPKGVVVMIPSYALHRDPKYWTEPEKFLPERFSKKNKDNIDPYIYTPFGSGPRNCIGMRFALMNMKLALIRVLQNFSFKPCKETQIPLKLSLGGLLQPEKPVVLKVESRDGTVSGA
Compound,AC50,outcome
CS(=O)(=O)c1cc(C(F)(F)F)ccc1C(=O)c1cnoc1C1CC1,9.79 µM (active),
CCCC(=NOCC)C1=C(O)CC(CC(C)SCC)CC1=O (stereo not given),32.9 µM (active),
Clc1cccc(C(Cl)(Cl)Cl)n1,,inactive
CCNP(=S)(OC)O/C(C)=C/C(=O)OC(C)C (stereo not given),1.94 µM (active),
CC(C)N1C(=O)N(c2ccccc2)CSC1=NC(C)(C)C,20 µM (active),
Cn1c(-c2ccccc2)cc(-c2ccccc2)[n+]1C,,inactive
CCOP(=O)(OCC)Oc1nc(Cl)c(Cl)cc1Cl,3.97 µM (active),
O=C(O)c1c(Cl)ccc2cc(Cl)cnc12,,inactive
CC(C)=CC1C(C(=O)OCc2coc(Cc3ccccc3)c2)C1(C)C (stereo not given),,inactive
N#Cc1c[nH]cc1-c1cccc2c1OC(F)(F)O2,4.26 µM (active),
Clc1nc(Cl)nc(Nc2ccccc2Cl)n1,,inactive
CC1(C)CON(Cc2ccccc2Cl)C1=O,20 µM (active),
CCC(C)n1c(=O)[nH]c(C)c(Br)c1=O (stereo not given),,inactive
CNC(=O)N(C)c1nnc(C(C)(C)C)s1,,inactive
CC(C)Nc1nc(Cl)nc(NC(C)C)n1,6.2 µM (active),
O=c1n(Cl)c(=O)n(Cl)c(=O)n1Cl,,inactive
CO/N=C(/C1=NOCCO1)c1ccccc1Oc1ncnc(Oc2ccccc2Cl)c1F,,inactive
COC(=O)c1c(C(F)F)nc(C(F)(F)F)c(C2=NCCS2)c1CC(C)C,,inactive
CCN(CC)C(=O)C(C)Oc1cccc2ccccc12 (stereo not given),,inactive
CC(C)NC(=O)N1CC(=O)N(c2cc(Cl)cc(Cl)c2)C1=O,9.31 µM (active),

Compound,AC50,outcome
CS(=O)(=O)c1ccc(C(=O)C2C(=O)CCCC2=O)c([N+](=O)[O-])c1,,inactive
Nc1c(Cl)c(Cl)nc(C(=O)O)c1Cl,,inactive
N#CN=C1SCCN1Cc1ccc(Cl)nc1,10.9 µM (active),
C=CCOC(=O)C(C)(C)OC(=O)c1cc(-n2c(=O)cc(C(F)(F)F)n(C)c2=O)ccc1Cl,0.47 µM (active),
CCN(CC)c1nc(C)cc(OP(=S)(OC)OC)n1,3.81 µM (active),
Cc1c(COC(=O)[C@@H]2[C@H](/C=C(\Cl)C(F)(F)F)C2(C)C)cccc1-c1ccccc1,6.84 µM (active),
CCOc1nc(F)cc2nc(S(=O)(=O)Nc3c(Cl)cccc3Cl)nn12,2.93 µM (active),
CCCCOCN(C(=O)CCl)c1c(CC)cccc1CC,,inactive
COP(=O)(OC)O/C(C)=C/C(=O)N(C)C,,inactive
CCCCC(C#N)(Cn1cncn1)c1ccc(Cl)cc1 (stereo not given),9.54 µM (active),
COP(=S)(OC)SCn1nnc2ccccc2c1=O,20 µM (active),
O=P(O)(O)CCCl,,inactive
C=C(C)CN(CC)c1c([N+](=O)[O-])cc(C(F)(F)F)cc1[N+](=O)[O-],5.33 µM (active),
CCSC(=O)N1CCCCCC1,0.0865 µM (active),
CCOc1cc(C(C)(C)C)ccc1C1COC(c2c(F)cccc2F)=N1 (stereo not given),1.9 µM (active),
CN=C=S,,inactive
COC(=O)N(C(=O)N1CO[C@@]2(C(=O)OC)Cc3cc(Cl)ccc3C2=N1)c1ccc(OC(F)(F)F)cc1,6.53 µM (active),
COP(=S)(OC)Oc1ccc([N+](=O)[O-])c(C)c1,16.6 µM (active),
CC(C)(C)C(=O)C(Oc1ccc(Cl)cc1)n1cncn1 (stereo not given),1.63 µM (active),
CCOc1nc(C(Cl)(Cl)Cl)ns1,,inactive
